These results are taken from PubChem BioAssay AID652068 (The Scripps Research Institute Molecular Screening Center, 2013).

The inhibition is the change of the read-out against control, counted positive when it falls.

The campaign covered roughly 4,300 compounds. About 4,000 (93%) were called active.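 How the source made its calls: active means inhibition above its plate's cutoff, the mean test-well inhibition plus 3 SD (cut at about 4.8% in these data); inactive means the rest.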 So high a share suggests a set chosen from earlier hits. These entries were drawn from the full list.

The nature of the assay: DNA CAG/GTC dye complex inhibitors – biochemical, fluorescence, TO-PRO-1 dye, d(CAG) DNA oligo, counter-screen for rCAG RNA repeat binder project (AID 652068).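 Further: 0% = DNA dye mix with DMSO and 100% = 100 µM mitoxantrone; hits displace the dye from DNA and so lower well fluorescence.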 The note with it: d(CAG) DNA oligo TO-PRO-1 dye displacement, at 3 µM, active compounds read high. Background: The purpose of a counterscreen is to sort out artefacts and off-target activity.
With `CCOC(=O)c1cc2cc(-c3c(C(=O)OCC)oc4cc(O)cc(O)c4c3=O)ccc2o1`, the inhibition was 10.2% (active).

For the compound `COc1ccc(C(=O)Nc2cccc(/C=C(/CCC(=O)O)c3nc4ccccc4s3)c2)cc1`, the inhibition was 33.5% (active).

For `O=C(Nc1nncs1)c1ccccc1NS(=O)(=O)c1cccs1`, the inhibition was 6.44% (active).

As for `CC(C)c1ccc(Nc2nnc(SCC(=O)c3nnc(-c4ccccc4)o3)s2)cc1`, the inhibition is 27.2% (active).

As for `O=C1CC(c2ccccc2)=NN1c1ccc([N+](=O)[O-])cc1`, the inhibition was 14.2% (active).

As to `Cc1nnc(NC(=O)Nc2ccc(Cl)c(Cl)c2)s1`, the inhibition is 21.5% (active).

In the case of `CN(C(=O)COC(=O)c1cc(-c2ccco2)nc2ccccc12)C1CCS(=O)(=O)C1` (stereo not drawn), the inhibition was 13.2% (active).

Consider `O=C1/C(=C/c2ccc(F)cc2)SC(=S)N1NS(=O)(=O)c1ccccc1`, for which the inhibition is 11.9% (active).

Regarding `Cc1ccccc1-n1c(SCC(=O)Nc2cccc3ccccc23)nc(O)cc1=O`, the inhibition was 7.03% (active).

For the compound `CC(=O)Nc1ccc(C(=O)Nc2nc(-c3cc(C)n(Cc4ccccc4)c3C)cs2)cc1`, the inhibition was 14.6% (active).

`CC[C@@H](C)[C@H](NC(=O)CCc1c(C)c2cc3c4c(oc3c(C)c2oc1=O)CCCC4)C(=O)O`: the inhibition is 14.9% (active).

On to `Cc1ccc(NC(=O)CSc2nc(CSc3ccc(C)cc3)cc(=O)[nH]2)cc1`, for which the inhibition is 16.7% (active).

In the case of `Cn1c2ccccc2c2cc(/C=C(\NC(=O)c3ccccc3)C(=O)NCC(=O)O)ccc21`, the inhibition was 12.6% (active).

Consider `COc1ccc(-c2nc3ccc(Br)cn3c2Cc2ccc(C)cc2)cc1OC`, for which the inhibition is 5.84% (active).

As for `Cc1c(CCC(=O)N[C@@H](CC(C)C)C(=O)O)c(=O)oc2c(C)c3oc4c(c3cc12)CCCC4`, the inhibition was 12.2% (active).

On to `Cc1cc(C)c2nc(-c3cccnc3)cc(C(=O)Nc3ccc(S(=O)(=O)Nc4onc(C)c4C)cc3)c2c1`, for which the inhibition was 58.6% (active).

As for `CCCCCCC(=O)Nc1nc(C)c(-c2csc(Nc3cc(Cl)ccc3OC)n2)s1`, the inhibition was 11.6% (active).

Turning to `Cc1ccc(-n2c(SCC(=O)Nc3ccc(S(=O)(=O)Nc4nccs4)cc3)nnc2-c2cccnc2)cc1`, the inhibition is 24.7% (active).

As to `CCSc1nsc(NC(=O)Nc2cccc(C(C)=O)c2)n1`, the inhibition is 12.6% (active).

`Cc1ccc(Sc2cc(C(=O)c3ccccc3C(=O)O)ccc2[N+](=O)[O-])cc1`: the inhibition is 29.8% (active).

In the case of `COc1ccc(OC)c(NC(=O)CSc2nc(-c3ccccc3)cc(=O)[nH]2)c1`, the inhibition was 5.74% (active).

`Cc1ccc(S(=O)(=O)N2[C@@H](c3ccccc3F)C(C(=O)O)=CC[C@H]2c2ccc(Cl)cc2)cc1`: the inhibition is 29.3% (active).

In the case of `O=C(N[C@@H](Cc1c[nH]c2ccccc12)C(=O)O)OCC1c2ccccc2-c2ccccc21`, the inhibition was 23.8% (active).
